High-throughput results from PubChem BioAssay.
HTT promoter inh: Primary qHTS for Identification of Small Molecule Inhibitors of Huntingtin Promoter Activity. HEK293 HTT promoter firefly luciferase reporter, 24 h. Potency, µM (doses to about 57.5 µM), for inactives: at the highest dose activity change, negative = inhibition, actives largely listed as inhibitors. hit rate 0.93% among 48,000. AID 1508623, 2021; note: potency is the fitted concentration of half-maximal effect; nearly all actives have a fitted effect of over 50% in size
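Firefly luciferase signal from promoter-reporter HEK293 cells was scaled between vehicle (0%) and zero RLU (-100%). Compounds were tested at final concentrations of up to 57.5 uM over 24 h at 37 degrees C. PTC124 at 50 uM final served as control inhibitor.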
NTMT1 inh: Primary qHTS for Inhibitors of N-terminal methyltransferase 1 (NTMT1): MTaseGlo Assay | hit rate 2.5% among 59,000 | NTMT1 MTase-Glo SAH luminescence, purified enzyme | Potency, µM (series often up to 114 µM), for inactives: top-dose activity change, negative = inhibition, actives largely listed as inhibitors;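 note: potency is the fitted concentration of half-maximal effect; plate controls were DMSO vehicle for no effect and no enzyme for full effect; nearly all actives have a fitted effect of over 65% in size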
Target sequence (Q9BV86 whole entry, looked up): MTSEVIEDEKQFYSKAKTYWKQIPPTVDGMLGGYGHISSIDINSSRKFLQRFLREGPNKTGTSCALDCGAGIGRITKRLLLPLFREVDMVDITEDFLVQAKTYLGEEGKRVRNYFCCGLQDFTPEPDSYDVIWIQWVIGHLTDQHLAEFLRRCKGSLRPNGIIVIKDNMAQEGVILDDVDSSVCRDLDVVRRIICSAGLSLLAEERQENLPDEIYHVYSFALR
HTT-AS promoter: Primary qHTS for Identification of Small Molecule Activators of Huntingtin-Antisense Promoter Activity; hit rate 0.24% among 48,000; Potency, µM (highest dose often 57.5 µM), inactives show at the highest dose activity change, positive = activation, usual class: activators; HEK293 HTT-AS promoter firefly luciferase reporter, 24 h; response scale: percent change from vehicle, -100% = no light; note: potency is the fitted concentration of half-maximal effect; nearly all actives have a fitted effect of over 55% in size
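HEK293 luciferase promoter-reporter cells (2,500/well) plated 24 h, then compounds added at up to 57.5 uM final for 24 h at 37 °C. Firefly luminescence by Dual-Glo, normalized to vehicle (0%) and zero RLU (-100%).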
SKOV3 invasion: Primary qHTS assay for Inhibitors of ovarian cancer metastasis using an organotypic tumor microenvironment (TME) model | SKOV3ip1-GFP adhesion/invasion on 3D omental model, fluorescence | Potency, µM (highest dose often 45.8 µM), for inactives: at the highest dose activity change, negative = inhibition, usual class: inhibitors | hit rate 0.1% among 46,000 | AID 1963576, 2024;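 note: potency is the fitted concentration of half-maximal effect; plate controls were DMSO wells for no effect and tomatine positive control wells for full effect; nearly all actives have a fitted effect of over 65% in size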
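Primary human omental fibroblast/mesothelial 3D culture pre-formed 48 h. SKOV3ip1-GFP cells added with compounds (0.36-46 umol/L), incubated 2 h RT/16 h 37 C, fixed; GFP cells quantified at 488/509 nm.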
DRV1 agonist: qHTS for Agonists of Human Resolvin D1 Receptor DRV1; Probable G-protein coupled receptor 32 (Homo sapiens), O75388; CHO-K1 GPR32 beta-arrestin PathHunter luminescence, 90 min; zero percent set by DMSO-only wells; activation, % at 76.9 µM; hit rate 2.5% among 48,000; AID 1346428, 2018;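 active = activation of at least 60% and not above a set upper limit, about 1 call in 100 departs from these limits; inconclusive = activation of 40% to 60%, or above that upper limit; inactive = activation under 40%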; note: 0% is about no effect
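Cells are plated overnight, treated with compounds in DMSO for 90 minutes at 37 °C, and developed with PathHunter detection reagent for 1 hour before luminescence is read; signal reflects beta-arrestin binding to GPR32 in engineered CHO-K1 cells.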
DYRK1A inh-1: Assay for Inhibitors of Dual-Specificity Tyrosine-(Y)-Phosphorylation Regulated Kinase 1A (Kinase-Glo assay); shares compounds with NTMT1 inh; recombinant DYRK1A, Kinase-Glo ATP depletion luminescence; Potency, µM (series often up to 76.9 µM), inactives show at the highest dose activity change, negative = inhibition, hits mostly inhibitors; hit rate 80% among 100
CLK4 RBC: Kinase Inhibition Study on Inhibitors of CDC-like Kinase 4 (Reaction Biology data): SAR round 2. shares compounds with NTMT1 inh. Reaction Biology kinase assay, 10 uM ATP. Potency, µM, most hits filed as inhibitors. hit rate 100% among 65. AID 504421, 2011; calls by dose curve
DYRK1A inh-2: Kinase Inhibition Study on Inhibitors of Dyrk1a (Reaction Biology data); shares compounds with NTMT1 inh; Reaction Biology kinase assay, 10 uM ATP; Potency, µM, most hits filed as inhibitors; hit rate 90% among 65; AID 504424, 2011;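 active = compounds that showed inhibition of Dyrk1a and received a fitted potency; inactive = compounds that showed no inhibition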
CLK2 RBC: Kinase Inhibition Study on Inhibitors of CDC-like Kinase 2 (Reaction Biology data); shares compounds with NTMT1 inh; hit rate 90% among 65; Potency, µM, usual class: inhibitors; AID 504427, 2011; Reaction Biology kinase assay, 10 uM ATP;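 active = compound that inhibits Clk2 kinase in the dose series, with an IC50 potency reported; inactive = no inhibition seen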
Target sequence (P49760 whole entry, looked up): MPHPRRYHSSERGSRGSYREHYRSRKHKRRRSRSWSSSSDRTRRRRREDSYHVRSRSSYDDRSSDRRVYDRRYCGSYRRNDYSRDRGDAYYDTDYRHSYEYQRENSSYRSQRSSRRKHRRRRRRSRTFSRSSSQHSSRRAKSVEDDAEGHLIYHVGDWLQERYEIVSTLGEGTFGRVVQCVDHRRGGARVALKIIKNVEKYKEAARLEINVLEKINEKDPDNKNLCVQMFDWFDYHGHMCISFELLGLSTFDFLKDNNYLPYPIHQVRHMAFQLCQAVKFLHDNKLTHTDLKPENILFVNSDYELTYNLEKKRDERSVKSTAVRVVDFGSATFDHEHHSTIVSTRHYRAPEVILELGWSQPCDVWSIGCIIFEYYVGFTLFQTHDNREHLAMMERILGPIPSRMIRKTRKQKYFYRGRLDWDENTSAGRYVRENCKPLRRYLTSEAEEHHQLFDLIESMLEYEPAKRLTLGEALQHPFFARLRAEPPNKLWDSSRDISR
CLK3 RBC: Kinase Inhibition Study on Inhibitors of CDC-like Kinase 3 (Reaction Biology data) | shares compounds with NTMT1 inh | recombinant CLK3 kinase assay, 10 uM ATP | Potency, µM, hits mostly inhibitors | hit rate 40% among 65;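 active = compounds that inhibited Clk3 enough in the ten-dose series to give a half-maximal potency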
DYRK1B inh: Kinase Inhibition Study on Inhibitors of Dyrk1b (Reaction Biology data). Potency, µM, hits mostly inhibitors. hit rate 80% among 65. Recombinant Dyrk1b kinase assay, 10 uM ATP. shares compounds with NTMT1 inh;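 active = compounds whose dose response shows an inhibitor phenotype against the kinase Dyrk1b; inactive = compounds showing no inhibitor phenotype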
CLK1 RBC: Kinase Inhibition Study on Inhibitors of CDC-like Kinase 1 (Reaction Biology data); shares compounds with NTMT1 inh; recombinant Clk1 kinase assay, 10 uM ATP; Potency, µM, hits mostly inhibitors; hit rate 90% among 65; AID 504430, 2011;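 active = compounds that block the splicing kinase Clk1 enough to give a fitted half-inhibition concentration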
NNMT counter: Counterscreen qHTS for Inhibitors of N-terminal methyltransferase 1 (NTMT1): NNMT MTaseGlo assay; shares compounds with NTMT1 inh; NNMT MTase-Glo luminescence, SAH detection; Potency, µM (series often up to 57.1 µM), for the others: top-dose activity, negative = inhibition, most hits filed as inhibitors; hit rate 10% among 120
An asterisk follows results filed as active; i = inactive; ? = inconclusive; · = no result given; [ ] = dose if it differs, or a comment. An excerpt weighted towards active compounds, which were near 4.5% of everything screened. Unless noted, calls come from the whole dose curve; as a rule, active = well fitted curve in the direction sought with a large enough effect; inconclusive = small, poorly fitted or top-dose-only effect, or another doubt; inactive = no such curve, though single readings can be large; an effect the other way counts as inactive or inconclusive.

SMILES | HTT promoter inh | NTMT1 inh | HTT-AS promoter | SKOV3 invasion | DRV1 agonist | DYRK1A inh-1 | others
CCOc1ccc(Nc2nc(-c3c(C)nc4ccccn34)cs2)cc1 | -27% | -9% | -37% | 12% | · | · | NNMT counter=?
COc1cc(Cl)c(C)cc1NC(=O)Cn1ncc2c([nH]c3ccccc32)c1=O | 0% | -22% | -21% | 2% | -11 | ·
CCOc1ccc(C2c3cc(OCC)c(OCC)cc3CC(=O)N2c2ccc(C(=O)O)cc2)cc1OCC (stereo not given) | -18% | 4% | -1%[11.5 µM] | -9% | -1 | ·
Cc1ccc2[nH]c(CSc3nnc(NC(=O)COc4ccc(F)cc4)s3)cc(=O)c2c1 | -6% | 10% | -17% | 6% | 11 | ·
N#C/C(=C\c1ccc(-c2ccc(Cl)c(C(=O)O)c2)o1)c1nc2ccccc2[nH]1 | 8% | ? | 5% | 2% | -1 | ·
Cc1nc(C)c(-c2ccc3ncnc(NCCc4cnc[nH]4)c3c2)s1 | · | ? | · | · | · | 26µM*
CC1CCN(S(=O)(=O)c2ccc3nc(Nc4cccc(C(F)(F)F)c4)ccc3c2)CC1 | ? | -16% | -38% | -18% | -4 | ·
CCOC(=O)c1ccc(-c2ccc3ncnc(NCc4ncc[nH]4)c3c2)o1 | · | -1% | · | · | · | 2.3µM*
CCOC(=O)c1c(NC(=O)/C=C/c2ccc(C)cc2)sc2c1CCCC2 | -3% | 7% | -11% | 5% | 13 | ·
O=C(c1ccc(Cl)cc1)N1CCN(c2ccnc3cc(Cl)ccc23)CC1 | · | 8%[57.5 µM] | · | · | · | ·
Cc1ccc(Nc2c(-c3cccc(Cl)c3)nc3cccc(C)n23)cc1 | -25% | 7% | -25% | 8% | -17 | ·
c1c[nH]c(CNc2ncnc3ccc(-c4ccc5c(c4)OCO5)cc23)n1 | · | -12% | · | · | · | 0.37µM* | CLK4 RBC=0.034*;DYRK1A inh-2=0.15µM*;CLK2 RBC=3.6µM*;CLK3 RBC=15µM*;DYRK1B inh=1.1µM*;CLK1 RBC=0.19µM*
C#Cc1cccc(Nc2ncnc3cc(OC)c(OCCCCCCC(=O)NO)cc23)c1 | 55%[116 µM] | 13µM* | ? | 6% | · | · | NNMT counter=?
CCOC(=O)c1ccc(-c2ccc3ncnc(NCc4csc(C)n4)c3c2)o1 | · | -12% | · | · | · | 9.2µM*
CCOc1ccc(Cc2nc(-c3c(C)nc4ccccn34)cs2)cc1 | · | ? | · | · | · | · | NNMT counter=?
Cc1ccsc1CNc1ncnc2ccc(-c3ccc4c(c3)OCO4)cc12 | · | -12% | · | · | · | 0.082µM* | CLK4 RBC=0.035*;DYRK1A inh-2=0.035µM*;CLK2 RBC=2.2µM*;CLK3 RBC=6.6µM*;DYRK1B inh=0.51µM*;CLK1 RBC=0.069µM*
COC(=O)C1=C(C)NC(C)=C(C(=O)O[C@@H]2CCCN(Cc3ccccc3)C2)[C@@H]1c1cccc([N+](=O)[O-])c1 | ? | ? | -42% | · | -5 | · | NNMT counter=3%
CCOC(=O)c1c(NC(=O)c2cc(-c3cccc(OC)c3)on2)sc2c1CCCC2 | 4% | ? | -4% | ? | -3 | ·
O=C(COc1ccccc1)Nc1ccc2nc(SCC(=O)N3CCCC3)sc2c1 | 5% | -1% | 1% | -4% | 3 | ·
CC1Cc2ccccc2N1S(=O)(=O)c1nnc(NC(=O)c2cccc(F)c2)s1 (stereo not given) | 25µM* | 17% | -93% | ? | 41 | ·
COc1cccc(-c2cn(-c3ccc(CCN4CCC(O)CC4)cc3)c3ncnc(N)c23)c1 | · | 13µM* | · | · | · | · | NNMT counter=?
